Compound activity as filed in PubChem.
Only some compounds are listed: those with a hit (about 3.2% of all), similar ones and a draw of the others.
FMDV antiviral – foot and mouth disease virus antiviral activity | AID 1159524 | 410,000 tested, 1.2% active | FMDV antiviral cell-based qHTS | Potency, µM (top dose mostly 57.9 µM), usual class: inhibitors; calls by dose curve; tested in HEK293T cells; further: read-out not given here; nearly all actives have a fitted effect of over 45% in size
Vaccinia mCherry – inhibitors of vaccinia virus infection (mCherry reporter signal) | 310,000 tested, 0.63% active | Vaccinia virus mCherry reporter infection, fluorescence | Potency, µM (doses to about 36.5 µM), most hits filed as inhibitors; calls by dose curve; tested in A549 cells; further: nearly all actives have a fitted effect of over 35% in size
Vaccinia Venus – inhibitors of vaccinia virus (Venus reporter); Vaccinia virus Venus reporter expression, fluorescence; Potency, µM (titrated, usually from 36.5 µM), usual class: inhibitors; 330,000 tested, 0.46% active; calls by dose curve; tested in A549 cells; further: nearly all actives have a fitted effect of over 30% in size
MARV entry inh – Marburg virus entry inhibition | Marburg virus pseudotyped entry inhibition, cell reporter | Potency, µM (highest dose often 37.8 µM), actives largely listed as inhibitors | 300,000 tested, 1.8% active | AID 540276; calls by dose curve; tested in HEK293 cells
LASV entry inh – blocks Lassa virus binding to or entry into cells | Lassa virus pseudotype entry inhibition, cell reporter | Potency, µM (titrated, usually from 37.9 µM), usual class: inhibitors | 300,000 tested, 1.2% active; calls by dose curve; tested in HEK293 cells; further: nearly all actives have a fitted effect of over 50% in size
Of the large screens only hits and unclear results are named; the others gave an inactive call.

COc1ccc(Cl)cc1C(=O)NCCS(=O)(=O)N1CCN(c2ccccc2OC)CC1	FMDV antiviral 8.91µM, Vaccinia mCherry inconclusive (no result: MARV entry inh)
O=C1C(=O)c2ccccc2-c2ccccc21	FMDV antiviral 5.6µM, Vaccinia mCherry 2.8µM, Vaccinia Venus 4.5µM (no result: MARV entry inh, LASV entry inh)
O=C(Nc1ccc(Cc2ccncc2)cc1)c1ccc(Cl)c([N+](=O)[O-])c1	FMDV antiviral 28µM (no result: Vaccinia mCherry)
COc1ccc(Nc2nc(NCc3ccco3)nc(N3CCOCC3)n2)cc1	MARV entry inh 2.8µM
Cc1ccc(-c2nnc(Nc3ccccc3)o2)cc1	MARV entry inh 1.6µM, LASV entry inh inconclusive (no result: FMDV antiviral)
O=C(NCc1cccnc1)/C(=C\c1ccc(-c2ccc(Br)cc2)o1)S(=O)(=O)c1ccccc1	FMDV antiviral 3.16µM, Vaccinia mCherry inconclusive, Vaccinia Venus 10µM, MARV entry inh inconclusive, LASV entry inh 12.6µM
C[C@@H]1CCc2cc(F)cc3c(O)c(C(=O)NC[C@H]4CCCO4)c(=O)n1c23	none (no result: FMDV antiviral, Vaccinia mCherry, Vaccinia Venus, LASV entry inh)
CCOC(=O)[C@@H]1CSc2[nH]c(=O)sc2[C@@H]1c1ccccc1	none (no result: FMDV antiviral, Vaccinia mCherry, Vaccinia Venus, LASV entry inh)
O=C(Nc1ccccc1N1CCN(C(=O)c2ccccc2)CC1)c1cc2ccccc2o1	FMDV antiviral inconclusive, MARV entry inh inconclusive
CCN1CCN(c2c(/C=C3\SC(=S)N(Cc4ccco4)C3=O)c(C)c(C#N)c(=O)n2C)CC1	MARV entry inh 12.6µM, LASV entry inh inconclusive
Cc1cccc(NC(=O)CCC(=O)N/N=C/c2ccc(O)cc2O)c1	Vaccinia mCherry 6.31µM, MARV entry inh inconclusive, LASV entry inh inconclusive
c1ccc(Nc2nc(N3CCOCC3)nc(N3CCOCC3)n2)cc1	FMDV antiviral inconclusive, Vaccinia Venus inconclusive, MARV entry inh inconclusive (no result: Vaccinia mCherry)
Nc1[nH]c(=S)nc2nnsc12	none (no result: FMDV antiviral, MARV entry inh, LASV entry inh)
Cc1nn2c(=O)cc(COC(=O)c3ccc(NC(=O)CCc4ccccc4)cc3)nc2s1	FMDV antiviral 11.2µM (no result: MARV entry inh)
CC1=NN(Cc2ccccc2)C(=O)C1C(c1ccc(Cl)cc1)C(C#N)C#N (configuration not stated)	FMDV antiviral 28µM, LASV entry inh inconclusive
COc1ccc(-c2nn(C)c(=O)c3ccccc23)cc1NC(=O)COc1ccc(C)cc1	FMDV antiviral inconclusive, MARV entry inh inconclusive, LASV entry inh 5.8µM (no result: Vaccinia mCherry, Vaccinia Venus)
COc1cc(S(=O)(=O)N2CCOCC2)ccc1NC(=O)COC(=O)CC12CC3CC(CC(C3)C1)C2	LASV entry inh 16µM (no result: Vaccinia mCherry, Vaccinia Venus)
C1=Cc2ccccc2/C1=C/c1ccc2c(c1)OCO2	none (no result: FMDV antiviral, MARV entry inh, LASV entry inh)
O=[N+]([O-])c1ccccc1S(=O)(=O)N1CCN(S(=O)(=O)c2ccc3c(c2)OCCO3)CC1	none (no result: Vaccinia mCherry, Vaccinia Venus, MARV entry inh, LASV entry inh)
O=c1[nH]c2ccccc2n1C1CCN(C(c2cc3ccccc3o2)c2nnnn2-c2ccc3c(c2)OCCO3)CC1 (configuration not stated)	FMDV antiviral 35.5µM, Vaccinia mCherry inconclusive, Vaccinia Venus inconclusive (no result: MARV entry inh, LASV entry inh)
Oc1ccc(C[C@H]2CNCCN2CCCCC2CCCCC2)cc1	Vaccinia mCherry inconclusive, Vaccinia Venus 11µM (no result: MARV entry inh, LASV entry inh)
COc1ccc(OC)c2c1C(=O)c1ccccc1C2=O	none
CCc1ccc(-c2cc(C(=O)N/N=C/c3c[nH]c4ccccc34)[nH]n2)cc1	FMDV antiviral inconclusive, Vaccinia mCherry inconclusive, MARV entry inh inconclusive, LASV entry inh inconclusive
CC(C)Cc1ccc(C(=O)NCCOc2ccccc2)o1	LASV entry inh 2.8µM
COc1cc(/C=C/C(=O)c2ccccc2O)cc(OC)c1OC	FMDV antiviral 31.6µM (no result: MARV entry inh, LASV entry inh)
Cc1nn(-c2ccc(Cl)cn2)c2c1C(=O)CC(C)(C)C2Br (configuration not stated)	none (no result: MARV entry inh, LASV entry inh)
Cc1c(C(=O)N2CCN(Cc3ccc4c(c3)OCO4)CC2)sc2ncnc(N3CCN(c4ccccc4F)CC3)c12	FMDV antiviral 28.2µM (no result: Vaccinia mCherry, Vaccinia Venus, MARV entry inh, LASV entry inh)
Cc1cc(C(=O)c2ccc(Cl)cc2)c(NC(=O)CCl)s1	FMDV antiviral 25.1µM, Vaccinia mCherry inconclusive, MARV entry inh inconclusive
C/C(=N\Nc1ccc([N+](=O)[O-])cc1)c1ccc(N)cc1	MARV entry inh inconclusive
Cc1ccc(NC(=O)c2cnc(N3CCN(c4ccccn4)CC3)c3ccccc23)c(Br)c1	FMDV antiviral 6.31µM, Vaccinia mCherry inconclusive, Vaccinia Venus inconclusive, MARV entry inh inconclusive, LASV entry inh inconclusive
C[C@@H](C(=O)NCc1ccc(S(C)(=O)=O)cc1)[C@H]1C[C@]1(C)[C@H](NC(=O)OCc1ccccc1)c1ccccc1	LASV entry inh inconclusive
Cc1ccc(C(C)(C)C)c(OCCOCCN2CCCC2)c1	MARV entry inh 12µM, LASV entry inh inconclusive
O=C(NCCS(=O)(=O)NCc1ccccn1)c1ccccc1	none
Cc1ccccc1NC(=O)c1ccc(OCc2c(C)noc2C)cc1	none
COc1ccc(/C=C2\SC(=S)N(CCC(=O)Nc3ccc(O)cc3)C2=O)cc1	LASV entry inh inconclusive
Cc1cc(N)n2nc(-c3ccccc3)cc2n1	Vaccinia mCherry inconclusive, MARV entry inh 8.9µM, LASV entry inh inconclusive
O=C(/C=C/c1ccccc1)Nc1cccc(C(=O)O)c1	FMDV antiviral 10µM (no result: MARV entry inh, LASV entry inh)
COc1ccc(S(=O)(=O)n2nc(-n3c(C)ccc3C)c3c(F)cccc32)cc1OC	MARV entry inh 8.91µM, LASV entry inh inconclusive
O=C1NN(c2ccccc2)C(=O)C1=Cc1ccccc1O	none (no result: MARV entry inh, LASV entry inh)
Cc1ccc(C(=O)Nc2ncc([N+](=O)[O-])s2)cc1	FMDV antiviral 8.9µM (no result: Vaccinia mCherry, Vaccinia Venus, MARV entry inh, LASV entry inh)
C[C@@H]1C=CCCO[C@]12C(=O)Nc1ccc(O)cc12	none (no result: FMDV antiviral, Vaccinia mCherry, Vaccinia Venus, LASV entry inh)
CC1(C)CC(=O)C(=Cc2cn(-c3ccccc3)nc2-c2ccc(Cl)cc2)C(=O)C1	FMDV antiviral inconclusive (no result: Vaccinia mCherry)
N#Cc1cccc(NC(=O)COc2ccc(-n3ccnc3)cc2)c1	FMDV antiviral 28µM (no result: Vaccinia mCherry, Vaccinia Venus)
Cc1cccc(N(Cc2ccccc2)C(=O)c2cc(S(=O)(=O)N3CCOCC3)ccc2Cl)c1	MARV entry inh 13µM, LASV entry inh inconclusive
Cc1cncc(N2CCN(c3ccccn3)CC2)n1	none (no result: MARV entry inh, LASV entry inh)
Cc1cc(O)c(C(C)C)cc1NC(=O)Nc1ccc([N+](=O)[O-])cc1	Vaccinia mCherry inconclusive, MARV entry inh inconclusive, LASV entry inh inconclusive
Nc1[nH]nc2nc(NCc3ccccc3)c3c(c12)CCN(Cc1ccccc1)C3	MARV entry inh inconclusive, LASV entry inh 12.6µM
COc1cc(OC)cc(-c2nn[nH]n2)c1	none
Cc1cc(C)cc(N2C(=O)NC(=O)/C(=C/c3cccn3-c3ccc(Cl)cc3)C2=O)c1	FMDV antiviral 14.1µM, MARV entry inh inconclusive, LASV entry inh inconclusive
N=C1Sc2ccccc2C2=NCCCN12	MARV entry inh 1.6µM (no result: FMDV antiviral, Vaccinia mCherry, Vaccinia Venus, LASV entry inh)
Cc1ccc(C[n+]2ccccc2)cc1	none (no result: MARV entry inh, LASV entry inh)
CC1(C(=O)NS(=O)(=O)c2cccc(OC(F)F)c2)CCN1C(=O)c1cccc(F)c1 (configuration not stated)	none (no result: MARV entry inh, LASV entry inh)
CCOC(=O)C1(Cc2ccc(OC)cc2)CCN(C(=O)c2sc(C)nc2C)CC1	Vaccinia Venus inconclusive (no result: MARV entry inh, LASV entry inh)
Cn1c(N2CCN(S(=O)(=O)c3ccc(Cl)cc3)CC2)nc2ccccc21	FMDV antiviral inconclusive
Cc1cccc(Sc2ccc([N+](=O)[O-])cc2[N+](=O)[O-])n1	FMDV antiviral inconclusive
O=C(Cn1ccn(-c2ccc(F)cc2)c(=O)c1=O)Nc1ccc(F)cc1	none (no result: MARV entry inh)
Cc1nc2ccccc2nc1-c1csc(-c2ccccc2)n1	none (no result: FMDV antiviral, MARV entry inh, LASV entry inh)
COc1ccc(C(=O)NNC(=O)C(=O)NC2CCCCC2)cc1	none
CCCCCC(=O)O[C@]1(C(C)=O)CC[C@H]2[C@@H]3CCC4=CC(=O)CC[C@]4(C)[C@H]3CC[C@@]21C	Vaccinia mCherry inconclusive, MARV entry inh 10.3µM
